Results: PubChem BioAssay (NCATS)
Records with an inconclusive call do not appear. A number with no mark means an inactive call. Calls follow the shape of the dose curve; as a rule, active = well fitted cell-killing curve with a large enough effect; inconclusive = small, poorly fitted or top-dose-only effect; inactive = no such curve, though single readings can be large or run the other way.

experiment: Cell Viability - LYMP2-001 (AID 921); settings: LYMP2-001 lymphoblastoid cell viability; series mostly up to 92.2 µM; activity change, negative = cytotoxic: at the top concentration;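 also: 0% = DMSO only and full inhibition = tetraoctylammonium bromide control wells; nearly all actives have a fitted effect of over 70% in size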
From the text: NIH Chemical Genomics Center [NCGC]
NIH Molecular Libraries Screening Centers Network [MLSCN]
National Institutes of Environmental Health Sciences [NIEHS]
National Toxicology Program [NTP]
We have developed a 1536-well cell-based assay for quantitative high throughput screening (qHTS) against a number of cell lines to determine in vitro cytotoxicity of small molecules. This particular assay uses a human lymphoblastoid cell line (LYMP2-001) purchased from Coriell Institute for Medical Research.
NCGC Assay Protocol Summary:
The CellTiter-Glo luminescent cell viability assay (Promega) is a homogeneous method to measure the number of viable cells in culture. The end point readout of this assay is based on quantitation of intracellular ATP, an indicator of metabolic activity, using the luciferase reaction. Luciferase catalyzes the oxidation of beetle Luciferin to oxyluciferin and light in the presence of ATP. The luminescent signal is proportional to amount of ATP present.
Using the CellTiter-Glo luminescent cell viability assay, the amount of cellular ATP was measured in the lymphoblastoid cell line with complete culture medium following compound treatment for 24 hours. The assay was performed in opaque white Kalypsys 1536-well plates. In the screen, tetraoctylammonium bromide was used as positive control. Library compounds were measured for their ability to cause acute toxicity in the cell line, as reflected by a decrease in intracellular ATP levels, in a concentration-dependent manner. […] AC50 values were determined from concentration-response data modeled with the standard Hill equation.
qHTS protocol for CellTiter Glo lymphoblastoid cellular assay
[Step] [Parameter] [Value] [Description]
1. Reagent; 5 uL; 2500 lymphoblastoid cells/well
2. Time; 5 hr; 37 C incubation
4. Controls; 23 nL; Tetraoctylammonium bromide 6.4pM to 92 uM
5. Time; 24 hr; 37 C incubation
6. Reagent; 5 uL; CellTiter Glo reagent
7. Time; 30 min; Room Temperature
8. Detection; Luminescence; Viewlux plate reader
Keywords: cell viability, cytotoxicity, lymphoblastoid cell line, luminescence, NTPHTS, NTPHTS_NCGC, NIEHS, DSSTox, MLSMR, MLSCN, NIH Roadmap, qHTS, NCGC

Row | SMILES | activity change, negative = cytotoxic
1 | CC(=O)Nc1ccc(C)cc1 | -8.15%
2 | CCCC=O | -16.5%
3 | CC(N)CN (stereo not given) | -36.6%
4 | C=CCCC | -4.33%
5 | C/C=C1\CC2C=CC1C2 (stereo not given) | -3.2%
6 | O=[N+]([O-])c1ccc2nc[nH]c2c1 | -11.8%
7 | CCNS(=O)(=O)c1ccc(C)cc1 | -26.3%
8 | CN(C)CCCCl | 0.473%
9 | Cc1cccc(C)c1 | 3.77%
10 | CCC(C)=O | 1.37%
11 | O=[N+]([O-])c1cc(C(F)(F)F)ccc1Cl | -10.8%
12 | Cc1cc(C)c(N)cc1C | -10.4%
13 | C=Cc1ccccc1C=C | -0.629%
14 | NC(=O)c1ccccc1[N+](=O)[O-] | -6.97%
15 | CC(C)(C)OCC1CO1 (stereo not given) | -12.1%
16 | C=Cc1ccc(C=C)cc1 | -4.52%
17 | CCCOCC(C)OCC(C)O (stereo not given) | -4.54%
18 | Cc1ccc2nc(-c3ccc(N)cc3)sc2c1S(=O)(=O)O | -2.09%
19 | Fc1ccccc1 | -52.3%
20 | Nc1cc(Cl)c(N)c(Cl)c1 | -7.61%

Row | SMILES | activity change, negative = cytotoxic
21 | Cc1cccc(C)c1[N+](=O)[O-] | -5.71%
22 | CCCCCCCCCCCCC1CO1 (stereo not given) | -11.3%
23 | C(=C/c1ccccc1)/c1ccccc1 | -17.7%
24 | Cc1ccc(Br)cc1 | -13.3%
25 | O=C(O)c1ccc(Cl)c(Cl)c1 | -5.09%
26 | CC(=O)Nc1ccc(N)cc1 | -16.9%
27 | CC=O | 1.57%
28 | [O-]/[N+](=N\O)c1ccccc1 | -5.75%
29 | FC(F)(F)c1ccccc1Cl | 7.36%
30 | CCCCC(CC)CNCC(CC)CCCC (stereo not given) | -15.4%
31 | O=C1OC(=O)c2c(Cl)c(Cl)c(Cl)c(Cl)c21 | -15.6%
32 | OC(CCl)CCl | -6.99%
33 | CCOc1cccc(N)c1 | -16%
34 | Cc1ccc([N+](=O)[O-])c(N)c1 | -2.16%
35 | C=Cc1ccccn1 | -24.7%
36 | OC/C(Br)=C(\Br)CO | -8.76%
37 | Cc1ccccc1C(=O)O | -22.8%
38 | C[C@@H]1CC2(OC3C[C@@]4(C)C5=CC[C@H]6C(C)(C)C(O[C@@H]7OC[C@@H](O)[C@H](O)[C@H]7O)CC[C@@]67C[C@@]57CC[C@]4(C)C31)OC(O)C1(C)OC21 (stereo not given in full) | -19.9%
39 | COc1cccc2sc(N)nc12 | 18%
40 | O=[N+]([O-])c1c(Cl)cc(Cl)cc1Cl | 10.2%
